Sampled rows, rich in hits. Any-hit rate of the full collection: about 1.2%.
ABCB6 inh MLPCN: human ABCB6 transporter inhibition; 360,000 compounds, 0.19% hits; K562-ABCB6 porphyrin accumulation, flow cytometry, 1 h; hits give low values; fluorescence ratio to DMSO, % at 10 µM; Q9NP58; AID 602162;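 active = fluorescence ratio to DMSO below 75%, the collection mean minus 3 SD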;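 also: signal is porphyrin accumulated inside mitochondria; 100% equals median channel fluorescence of DMSO control wells; lower ratio means ABCB6 inhibition with less porphyrin fluorescence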
Target sequence (Q9NP58 whole entry, looked up): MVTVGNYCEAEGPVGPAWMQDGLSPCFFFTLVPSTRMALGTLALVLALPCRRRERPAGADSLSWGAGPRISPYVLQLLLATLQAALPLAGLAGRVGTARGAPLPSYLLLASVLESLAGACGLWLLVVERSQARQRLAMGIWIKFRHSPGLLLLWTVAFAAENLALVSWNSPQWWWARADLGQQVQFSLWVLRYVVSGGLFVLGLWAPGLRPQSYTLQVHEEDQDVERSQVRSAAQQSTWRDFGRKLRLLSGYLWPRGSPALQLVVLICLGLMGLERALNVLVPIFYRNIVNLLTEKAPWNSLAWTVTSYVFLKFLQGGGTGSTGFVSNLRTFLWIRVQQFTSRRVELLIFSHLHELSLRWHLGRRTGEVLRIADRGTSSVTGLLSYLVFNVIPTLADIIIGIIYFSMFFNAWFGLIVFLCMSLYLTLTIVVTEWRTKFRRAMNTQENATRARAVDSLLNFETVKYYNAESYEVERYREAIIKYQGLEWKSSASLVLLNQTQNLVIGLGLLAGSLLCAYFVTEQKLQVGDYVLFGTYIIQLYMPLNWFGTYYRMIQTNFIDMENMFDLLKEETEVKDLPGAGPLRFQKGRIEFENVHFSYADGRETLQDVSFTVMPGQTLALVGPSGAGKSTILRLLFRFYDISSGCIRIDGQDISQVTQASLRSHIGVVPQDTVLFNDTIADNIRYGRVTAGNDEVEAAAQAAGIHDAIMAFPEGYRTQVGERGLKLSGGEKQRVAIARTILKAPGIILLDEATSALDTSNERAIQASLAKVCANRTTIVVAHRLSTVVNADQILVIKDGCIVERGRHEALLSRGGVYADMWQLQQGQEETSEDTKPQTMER
VLA-4 inh: inhibition in a human VLA-4 binding assay. AID 2557. inhibition, % (about 7 µM as worked out from the volumes in the protocol). P13612. VLA-4 expressing cells, ligand binding flow cytometry. 330,000 compounds, 0.2% hits; in the data active = inhibition above about 50%
SKN-1 block: blocks SKN-1 activity in C. elegans; 360,000 compounds, 0.49% hits; AID 624304; C. elegans VP596 Pgst-4::GFP/RFP ratio, acrylamide-induced, 24 h; inhibition, % at 21.8 µM;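 active = interference check ratio from 0.5 to 1.5 plus GFP to RFP signal ratio inhibition reaching or exceeding a fixed threshold, cut at about 30% in these data, passing the limit was not always enough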
CR mimetic SO: yeast age-related superoxide inhibition as caloric restriction mimetic; superoxide response (% of plate mean), % at 10 µM; 330,000 compounds, 0.18% hits; S. cerevisiae aged cells, superoxide DHE fluorescence; hits give low values;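 active = superoxide response under a set limit, about three screen SD below normal, cut at about 65% in these data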;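 also: yeast aged for seven days with compound at 30 °C before DHE staining; 100% = average MFI of all compound-treated wells on the plate with controls excluded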
Platelet DG rel: platelet dense granule release activity. inhibition, %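 (compounds screened at 7.5 µM in platelet-rich plasma)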. 300,000 compounds, 0.22% hits. human platelet-rich plasma, SFLLRN dense granule ATP release, luminescence. AID 1663;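 active = mean replicate score, as percent of positive control, at or above 50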
CR mimetic CP: confirmation of caloric restriction mimetics inhibiting yeast age-related superoxide | shares compounds with CR mimetic SO | S. cerevisiae aging, superoxide DHE fluorescence; hits give low values | superoxide response (% of plate), % at 10 µM | 850 compounds, 1% hits | AID 434994;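 active = superoxide signal below 65% of the plate average of sample wells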;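 also: cells aged with compound for 7 days at 30 degrees C before staining; 100% equals mean DHE fluorescence of all compound wells on the plate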
DHE counter: DHE fluorescence interference, counter-screen artifact; S. cerevisiae BY4741, flow cytometry; hits give low values; AID 435000; 850 tested, under 10 active; fluorescence response, % at 10 µM; shares compounds with CR mimetic SO;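 active = fluorescence response below 15%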;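 also: percent of the mean fluorescence averaged over all compound wells on the plate; lower means stronger quenching of DHE signal or ROS scavenging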
* marks the source's active call; other numbers are inactive results; . = no result given.

SMILES	ABCB6 inh MLPCN	VLA-4 inh	SKN-1 block	CR mimetic SO	Platelet DG rel	CR mimetic CP	DHE counter
CCCOc1ccccc1C1C(C(=O)OC)=CN(C(C)C)C=C1C(=O)OC	96.0	4.7	17.3	93.1	4.0	.	.
COC(=O)[C@@]12C[C@@H](CC(=O)NCCCN3CCCC3=O)C(=O)N(Cc3ccc4c(c3)OCO4)C1=CCC(C)(C)C2	.	.	3.7	.	.	.	.
O=C1NC(=O)C2(CCCC2)N1	95.0	.	0.4	.	.	.	.
COc1ccc(/C=C2\SC(N3CCCCC3)=NC2=O)cc1	96.0	-69.2	-6.4	55.1*	-6.2	98.4	99.1
CCc1ccc(NC(=O)CCS(=O)(=O)c2ccc(Cl)cc2)cc1	92.0	-1.4	-5.6	51.4*	-2.3	84.0	95.1
O=C1CC[C@@H](C(=O)O)N1	100.0	18.5	3.7	95.1	.	.	.
CC(O)(c1cccnc1)c1nc(-c2cccc(C(F)(F)F)c2)cs1 (stereo unspecified)	97.0	.	-5.1	.	.	.	.
COc1cc(NC(=O)NCC2CCN(Cc3ccccc3Cl)CC2)cc(OC)c1OC	99.0	7.3	9.1	40.9*	-8.4	100.7	93.5
CCC(C)c1ccc(C(C)NC(=S)NC2CCCCC2)cc1 (stereo unspecified)	98.0	15.5	5.9	50.4*	6.3	83.6	90.4
CCCCCCCCN1C(=O)[C@H](CC(=O)NCC2CCCCC2)C[C@@]2(C(=O)OCC)CCC=C12	.	.	-7.8	.	.	.	.
CC(=O)c1cccc(NC(=O)c2cc(S(=O)(=O)N3CCCCC3)ccc2N2CCOCC2)c1	99.0	.	1.9	.	.	.	.
O=C(CSc1ccc(-c2ccccn2)nn1)Nc1ccc(F)c(F)c1	88.0	11.8	18.8	99.1	-11.1	137.4	115.3
COc1ccc(C(=O)/C=C/c2ccc(O)cc2)cc1	95.0	-1.8	10.7	85.3	32.7	.	.
CCOC(=O)[C@@H](NC(=O)CC[C@H]1O[C@@H](n2ccc(=O)[nH]c2=O)[C@H](O)[C@@H]1O)C(C)C	96.0	.	-2.2	.	.	.	.
O=C1OCC/C1=C\NCCCN/C=C1\CCOC1=O	99.0	.	9.6	.	.	.	.
CC1(C(=O)NS(=O)(=O)C2CC2)CCCN(C(=O)c2ccc3ccccc3c2)C1 (stereo unspecified)	98.0	.	1.3	.	.	.	.
CC(C)n1c(=O)c2c(O)cc(=O)oc2c2ccccc21	94.0	-1.8	12.0	71.4	4.2	87.0	97.7
O=S1(=O)CC(N2CC=CC2)CN1Cc1cn(Cc2cccc(C(F)(F)F)c2)nn1 (stereo unspecified)	98.0	.	5.3	.	.	.	.
CCc1nonc1NC(=O)c1oc2c(C)c(C)ccc2c1C	116.0	-11.0	3.9	42.9*	-3.0	98.2	89.4
COc1ccc(Cc2nc(-c3ccc(Br)cc3)no2)cc1	100.0	17.2	16.1	95.2	.	.	.
COC(=O)c1cccc(NC2CC(=O)N(c3ccc(OC)c(OC)c3)C2=O)c1 (stereo unspecified)	100.0	-5.7	-24.4	62.0*	0.0	97.1	93.0
CCCNS(=O)(=O)c1ccc(NC(=O)c2cccnc2)cc1	100.0	2.1	4.7	57.7*	-11.8	115.2	107.0
Clc1ccccc1Nc1nc(NCC2CC2)nc2ccsc12	92.0	.	7.5	.	.	.	.
CCCC(=O)Nc1ccc2c(c1)c1ccccc1n2CC	99.0	21.1	12.4	80.1	0.3	113.2	117.4
COc1ccc(CNC(=O)CCS(=O)(=O)c2ccc3nc(C)sc3c2)cc1	102.0	.	-7.5	.	.	.	.
SMILES	ABCB6 inh MLPCN	VLA-4 inh	SKN-1 block	CR mimetic SO	Platelet DG rel	CR mimetic CP	DHE counter
COc1ccc(CNC(=O)c2cc3ccccc3oc2=O)cc1	97.0	-3.0	-0.4	63.2*	0.6	96.3	93.4
CCOC(=O)c1ccc(NC(=O)CSc2ccc(-c3ccccn3)nn2)cc1	94.0	10.3	-5.9	113.5	-12.3	115.9	90.8
COC(=O)[C@@]12C[C@@H](CC(=O)NCCC(C)C)C(=O)N(Cc3cccc4ccccc34)C1=CCC(C)(C)C2	.	.	-3.8	.	.	.	.
CCN(CC)S(=O)(=O)N1CCC(C(=O)NC2CCCC2)CC1	95.0	-2.9	4.6	64.2*	7.4	119.0	116.9
COc1ccc2c3c(n(C(=O)OC(C)(C)C)c2c1)C1CC=C(COC(C)=O)CN1CC3 (stereo unspecified)	.	.	1.8	.	.	.	.
Cc1cccc(C)c1NC(=O)C1(C)CSCC(=O)N1CCOc1ccccc1 (stereo unspecified)	.	.	-13.2	.	.	.	.
O=C(O)CN1C(=O)NC2(CCc3ccccc32)C1=O (stereo unspecified)	91.0	-4.6	0.8	88.6	3.1	.	.
CCCCCc1ccc(OCCCC[n+]2ccc(C)cc2)c(CCCCC)c1	94.0	5.0	-13.9	116.6	5.4	84.8	96.0
O=C(NCc1cccnc1)C1Cc2c(-c3ccc(Cl)cc3)ccnc2O1 (stereo unspecified)	96.0	.	7.0	.	.	.	.
CCC(C)C(N)C(=O)NC(CCC(=O)OCc1ccccc1)C(N)=O (stereo unspecified)	104.0	10.4	8.3	99.3	-5.2	.	.
O=C(NCc1ccccc1)C(c1ccccc1)n1c(-c2ccccn2)nc2ccccc21 (stereo unspecified)	.	.	12.6	.	.	.	.
COc1ccc(Cc2nnc(SC)n2-c2ccc(F)cc2)cc1OC	100.0	.	10.6	.	.	.	.
CSc1ncc(Cl)c(C(=O)Nc2cccc(Cl)c2)n1	92.0	-9.2	-4.0	94.4	1.7	95.8	99.2
CO[C@@H]1CN(C)C(=O)c2ccc(NS(=O)(=O)c3c(C)noc3C)cc2OC[C@@H](C)NC[C@@H]1C	.	.	4.5	.	.	.	.
O=C1C=C(NC2=CC3OC(c4ccccc4)OCC3OC2=O)CCC1 (stereo unspecified)	98.0	3.3	14.5	60.1*	10.7	114.4	103.5
CCOC(=O)C(=O)N(C)c1c(CC)nc2c(OCc3ccc(OC(F)F)cc3)cccn12	92.0	.	11.7	.	.	.	.
CC1(C(=O)NS(=O)(=O)c2cccc(OC(F)F)c2)CCN1C(=O)c1ccco1 (stereo unspecified)	102.0	.	-1.6	.	.	.	.
Cc1ccc(CNC(=O)Cn2nnc(C(=O)Nc3cc(C)ccc3C)c2N)cc1	83.0	1.3	6.1	57.2*	4.0	98.6	105.1
CC(=O)C1=C(O)C(=O)N(CCc2ccccc2)C1c1ccccc1[N+](=O)[O-] (stereo unspecified)	105.0	0.0	3.3	58.6*	0.3	107.2	96.8
CCC(C)(C)c1ccc(OCCCC[n+]2ccccc2)c(C(C)(C)CC)c1	94.0	5.3	-4.0	81.1	1.7	93.8	92.7
c1ccc(CN(CC2=NCCN2)c2ccccc2)cc1	93.0	38.2	9.1	92.6	-1.7	.	.
COCCNC(=O)C1(C)CCCN(C(=O)c2cccc(Cl)c2)C1 (stereo unspecified)	100.0	.	12.7	.	.	.	.
Cc1ccccc1NC(=O)c1nc(S(C)(=O)=O)ncc1Cl	105.0	10.6	0.8	107.7	-7.3	98.7	91.2
COc1cccc(NS(=O)(=O)c2cc(C)ccc2OC)c1	100.0	12.5	27.1	100.6	9.6	.	.
CC(C)c1ccc(NC(=O)CN2CCN(c3ccccn3)CC2)cc1	93.0	14.0	23.9	85.4	3.2	88.7	93.3
Cn1cc(Cc2ccc(C(=O)N3CCCCC3)cn2)c2ccccc21	96.0	.	14.8	.	.	.	.
O=C(CSc1ccc(-c2cccnc2)nn1)Nc1ccc(F)cc1F	103.0	-0.5	-0.7	90.9	2.7	.	.
